Where “and” joins values, the source holds several entries; their conditions need not be identical. Equal values may be shown once. Results filed as inconclusive are left out. Entries that show only a call come without a potency. Calls of active or inactive are those of the source. Unless noted, calls come from the whole dose curve; as a rule, active = well fitted curve in the direction sought with a large enough effect in the repeat runs; inconclusive = weak or mixed curves; inactive = no such curve, though single readings can be large; an effect the other way counts as inactive or inconclusive.
Tests used:
[1] = qHTS assay for small molecules that induce genotoxicity in human embryonic kidney cells expressing luciferase-tagged ATAD5 (AID 651632); settings: HEK293T ATAD5-luciferase induction, 16 h; series mostly up to 83.3 µM; note: nearly all actives have a fitted effect of over 15% in size
Method in brief: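 Genotoxicity read-out via ATAD5-luciferase: HEK293T cells, 16 hr compound incubation at 37C, Amplite detection.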

[2] = qHTS assay for small molecules that induce genotoxicity in human embryonic kidney cells expressing luciferase-tagged ATAD5 - cell viability (AID 651634; calls by dose curve; note: nearly all actives have a fitted effect of over 25% in size); settings: HEK293T ATAD5-luc cells viability, CellTiter-Fluor, 15.5 h; series mostly up to 83.3 µM
Method in brief: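 Live-cell protease activity (CellTiter-Fluor, fluorescence) indicates viability. HEK293T cells with luciferase-tagged ATAD5; 15.5 hr compound treatment at 37C.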

[3] = qHTS assay for small molecule disruptors of the mitochondrial membrane potential - cell viability (AID 720634; calls by dose curve;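 note: human HepG2 liver cancer cells; nearly all actives have a fitted effect of over 20% in size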); settings: HepG2 viability, ATP luminescence (CellTiter-Glo), 1 h; series mostly up to 83.2 µM
Method in brief: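 Human hepatoma HepG2 cells were treated for 1 hr with test chemicals, then given m-MPI dye and CellTiter-Glo. Cell viability reflects luminescence proportional to cellular ATP.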

[4] = qHTS assay for small molecule disruptors of the mitochondrial membrane potential (AID 720635); settings: HepG2 mitochondrial membrane potential, Mito-MPS dye ratio; series mostly up to 83.2 µM; note: potency is the fitted concentration of half-maximal effect
Method in brief: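 HepG2 cells (2,000/well) attached overnight at 37C, then took compound for 1 hr at 37C, 5% CO2. Mito-MPS dye was added for 30 min; fluorescence was read at 490/535 nm (monomers) and 540/590 nm (aggregates).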

[5] = qHTS assay to test for compound auto fluorescence at 535 nm (green) in HepG2 cells (AID 720675); settings: green autofluorescence 485/535 nm, 1 h; series mostly up to 91.3 µM
[6] = qHTS assay to test for compound auto fluorescence at 460 nm (blue) in HEK293 cells (AID 720678); settings: blue autofluorescence 405/460 nm; series mostly up to 91.3 µM
Method in brief: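 Intrinsic compound fluorescence is recorded in live HEK293 cultures after overnight incubation at 37C, 5% CO2, using excitation 405 nm and emission 460 nm. Values are referenced to triamterene.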

[7] = qHTS assay to test for compound auto fluorescence at 590 nm (red) in HEK293 cells (AID 720679); settings: red autofluorescence 540/590 nm; series mostly up to 91.3 µM
Method in brief: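 Red autofluorescence, HEK293 cells: 2,000 cells/well; attach 4-5 hr 37C; add 23 nL cpd or DMSO; incubate o/n 37C 5% CO2; read Ex540/Em590; Rose Bengal sodium reference.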

[8] = qHTS assay to test for compound auto fluorescence at 535 nm (green) in HEK293 cells (AID 720680); settings: green autofluorescence 485/535 nm; series mostly up to 91.3 µM
[9] = qHTS assay to test for compound auto fluorescence at 460 nm (blue) in HEK293 cell free culture (AID 720681); settings: cell-free medium, autofluorescence 405/460 nm (blue); series mostly up to 91.3 µM
Method in brief: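 Test compounds were pinned into cell-free culture medium (DMEM with 10% FBS) and fluorescence was read directly at Ex/Em 405/460 nm. Signals were expressed as fluorescence equivalents of triamterene, with DMSO vehicle as control.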

[10] = qHTS assay to test for compound auto fluorescence at 535 nm (green) in HEK293 cell free culture (AID 720682); settings: cell-free medium, green autofluorescence 485/535 nm, active compounds read high; series mostly up to 91.3 µM
Method in brief: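 DMEM + 10% FBS, cell-free; cpd or DMSO pinned in; Ex485/Em535 read; output as fluorescein-equivalent signal.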

[11] = qHTS assay to test for compound auto fluorescence at 590 nm (red) in HEK293 cell free culture (AID 720683); settings: cell-free medium autofluorescence, Ex540/Em590 red; series mostly up to 91.3 µM
Method in brief: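 Tox21 10K library compounds were pinned into cell-free DMEM with 10% FBS and fluorescence was read at excitation 540 nm. Activity is expressed as Rose Bengal sodium equivalency.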

[12] = qHTS assay to test for compound auto fluorescence at 590 nm (red) in HepG2 cell free culture (AID 720684); settings: cell-free medium autofluorescence, red 540/590 nm; series mostly up to 91.3 µM
Method in brief: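 Measured in medium alone (MEM containing 10% FBS) following pintool addition of compound; emission at 590 nm with 540 nm excitation, referenced to Rose Bengal sodium.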

[13] = qHTS assay to test for compound auto fluorescence at 460 nm (blue) in HepG2 cell free culture (AID 720685); settings: Cell-free culture medium, blue autofluorescence 405/460 nm; series mostly up to 91.3 µM
Method in brief: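 Compound (23 nL) or DMSO pinned into cell-free MEM with 10% FBS; blue fluorescence read at 405/460 nm excitation/emission, expressed as auto-fluorescence equivalency to triamterene.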

[14] = qHTS assay to test for compound auto fluorescence at 535 nm (green) in HepG2 cell free culture (AID 720686); settings: Cell-free medium, green autofluorescence 485/535 nm; series mostly up to 91.3 µM
[15] = qHTS assay to test for compound auto fluorescence at 460 nm (blue) in HepG2 cells (AID 720687); settings: autofluorescence 405/460 nm, 1 h; series mostly up to 91.3 µM
Method in brief: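 Cells (2,000/well in MEM with 10% FBS) attached overnight at 37 C, then were exposed to compound or DMSO for 1 hr at 37 C, 5% CO2. Fluorescence read at Ex/Em 405/460 nm, expressed as triamterene-equivalent signal.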

[16] = qHTS assay for small molecule agonists of the p53 signaling pathway (AID 651631; calls by dose curve; note: nearly all actives have a fitted effect of over 15% in size); settings: HCT-116 p53RE-bla reporter, beta-lactamase FRET ratio, 16 h; series mostly up to 73.3 µM
Method in brief: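 Testing took place in human colorectal HCT-116 cells with stable p53RE-driven beta-lactamase. After 16 h of compound exposure at 37 °C, a FRET substrate was added and fluorescence recorded 2 h later.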

[17] = qHTS assay for small molecule agonists of the p53 signaling pathway - cell viability (AID 651633; calls by dose curve; note: nearly all actives have a fitted effect of over 30% in size); settings: p53RE-bla HCT-116 viability, ATP luminescence, 16 h; series mostly up to 83.3 µM
Method in brief: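 p53RE-bla cells, seeded at 4,000 per well and rested 5 h at 37 C/5% CO2, received compounds in DMSO for 16 h at 37 C. CellTiter-Glo was then added, and luminescence was read after 30 min at room temperature to gauge cytotoxicity.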

[18] = qHTS assay to test for compound auto fluorescence at 590 nm (red) in HepG2 cells (AID 720674); settings: HepG2 autofluorescence, red 540/590 nm, 1 h; series mostly up to 91.3 µM
Method in brief: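 Rose Bengal sodium served as the red fluorophore standard. HepG2 monolayers (overnight attachment, MEM with 10% FBS) were exposed to test compounds for 1 hr at 37 C and read at Ex 540/Em 590 nm.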

[19] = target: Glucocorticoid receptor (Homo sapiens) (UniProt P04150); experiment: qHTS assay to identify small molecule agonists of the glucocorticoid receptor (GR) signaling pathway (AID 720691; active = well fitted activation curve with a large enough effect in the signal ratio in the repeat runs, not every such curve was filed as active; the % refers to the signal ratio); settings: GR-bla HeLa, beta-lactamase reporter ratio, 18 h; series mostly up to 62.4 µM
Sequence of Glucocorticoid receptor (Homo sapiens) (P04150 whole entry, looked up): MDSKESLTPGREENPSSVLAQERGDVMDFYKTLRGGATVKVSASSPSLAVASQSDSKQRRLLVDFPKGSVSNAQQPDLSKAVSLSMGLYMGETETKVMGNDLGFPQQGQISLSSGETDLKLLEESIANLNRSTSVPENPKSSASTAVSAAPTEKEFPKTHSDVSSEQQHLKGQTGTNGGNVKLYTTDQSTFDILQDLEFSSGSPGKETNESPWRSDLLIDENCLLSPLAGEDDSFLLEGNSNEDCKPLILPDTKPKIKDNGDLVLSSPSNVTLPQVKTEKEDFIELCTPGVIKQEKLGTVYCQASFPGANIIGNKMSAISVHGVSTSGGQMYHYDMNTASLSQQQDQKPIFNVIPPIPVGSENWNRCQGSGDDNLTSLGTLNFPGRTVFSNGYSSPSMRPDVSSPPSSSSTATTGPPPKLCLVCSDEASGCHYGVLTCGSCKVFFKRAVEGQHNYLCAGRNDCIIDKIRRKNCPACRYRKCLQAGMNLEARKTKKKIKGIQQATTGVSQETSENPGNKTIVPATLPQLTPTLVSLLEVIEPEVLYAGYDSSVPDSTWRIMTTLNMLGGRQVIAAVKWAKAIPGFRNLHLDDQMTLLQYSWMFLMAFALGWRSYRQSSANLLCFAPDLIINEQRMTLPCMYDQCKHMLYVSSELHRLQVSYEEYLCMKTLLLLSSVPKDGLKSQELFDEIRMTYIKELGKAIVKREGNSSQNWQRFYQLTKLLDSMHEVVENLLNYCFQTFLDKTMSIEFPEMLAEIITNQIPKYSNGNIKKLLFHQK
Method in brief: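 Beta-lactamase reporter activity, read as fluorescence intensity, was measured in GR-bla HeLa cells exposed to compounds for 18 h at 37 C and then loaded with LiveBLAzer B/G FRET substrate for 2 h at room temperature.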

[20] = target: Glucocorticoid receptor (Homo sapiens) (UniProt P04150); experiment: qHTS assay to identify small molecule antagonists of the glucocorticoid receptor (GR) signaling pathway (AID 720692; active = well fitted inhibition curve with a large enough effect in the signal ratio in the repeat runs, not every such curve was filed as active; the % refers to the signal ratio; note: potency is the fitted concentration of half-maximal effect); settings: GR-bla HeLa, beta-lactamase FRET ratio, dexamethasone-stimulated, 18 h; series mostly up to 58.5 µM
Method in brief: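 Fluorescence from cleaved LiveBLAzer B/G FRET substrate reports GRE-driven beta-lactamase in HeLa cells; compounds are tested against 5 nM dexamethasone (final) over 18 h at 37 C, substrate incubation 2 h at room temperature.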

SMILES	outcome [1]	outcome [2]	Potency [3]	Potency [4]	outcome [5]	outcome [6]	outcome [7]	outcome [8]	outcome [9]	outcome [10]	outcome [11]	outcome [12]	outcome [13]	outcome [14]	outcome [15]	outcome [16]	outcome [17]	outcome [18]	outcome [19]	Potency [20]
CCC(C)(CC)c1cc(NC(=O)c2c(OC)cccc2OC)on1	inactive	inactive	inactive	27.4 µM (active) and 20.9 µM (active)	inactive	inactive	inactive	inactive	inactive	inactive	inactive	inactive	inactive	inactive	inactive					
O=c1ccc(=O)[nH][nH]1		inactive	inactive		inactive	inactive	inactive		inactive	inactive	inactive	inactive	inactive	inactive	inactive	inactive	inactive	inactive		
C=CC(N)=O			inactive	inactive	inactive	inactive		inactive	inactive	inactive	inactive	inactive	inactive	inactive	inactive	inactive	inactive	inactive	inactive	inactive
Cc1ccc(N)cc1Cl	inactive	inactive	inactive	inactive	inactive	inactive			inactive	inactive	inactive	inactive	inactive	inactive	inactive		inactive	inactive		
Clc1ccccc1Cl	inactive	inactive	inactive	inactive	inactive	inactive	inactive		inactive	inactive	inactive	inactive	inactive	inactive	inactive		inactive	inactive	inactive	inactive
C1CC2OC2CC1C1CO1 (stereo unspecified)	inactive	inactive	inactive	inactive	inactive	inactive	inactive	inactive	inactive	inactive	inactive	inactive	inactive	inactive	inactive		inactive	inactive		
CCNc1nc(NC(C)C)nc(SC)n1	inactive	inactive	inactive		inactive	inactive	inactive	inactive	inactive	inactive	inactive	inactive	inactive	inactive	inactive		inactive			
O=S(=O)(c1ccc(Cl)cc1)c1cc(Cl)c(Cl)cc1Cl	inactive	inactive	inactive		inactive	inactive	inactive	inactive	inactive	inactive	inactive	inactive	inactive	inactive	inactive		inactive		inactive	
CN1C(=O)CN=C(c2ccccc2)c2cc(Cl)ccc21		inactive	inactive	inactive	inactive	inactive			inactive	inactive	inactive	inactive	inactive	inactive	inactive	inactive	inactive	inactive	inactive	13.4 µM (active) and 28 µM (active)
Cc1[nH]c(=O)n(C(C)(C)C)c(=O)c1Cl	inactive	inactive	inactive		inactive	inactive	inactive	inactive	inactive	inactive	inactive	inactive	inactive	inactive	inactive		inactive	inactive		
CC(C)=C[C@@H]1[C@@H](C(=O)OCc2coc(Cc3ccccc3)c2)C1(C)C	inactive	inactive	inactive	23.7 µM (active)	inactive	inactive			inactive	inactive	inactive	inactive	inactive	inactive	inactive		inactive	inactive	inactive	inactive
Cc1ccc([N+](=O)[O-])cc1C	inactive	inactive	inactive		inactive	inactive	inactive	inactive	inactive	inactive	inactive	inactive	inactive	inactive	inactive		inactive	inactive		
COc1ccc2c3c1O[C@H]1[C@@H](O)C=C[C@H]4[C@@H](C2)N(C)CC[C@@]341	inactive	inactive	inactive		inactive	inactive	inactive		inactive	inactive	inactive	inactive	inactive	inactive	inactive		inactive			
O=Cc1cccc(Oc2ccccc2)c1	inactive	inactive	inactive		inactive	inactive	inactive	inactive	inactive	inactive	inactive	inactive	inactive	inactive	inactive			inactive	inactive	inactive
Nc1ccc(Br)cc1	inactive	inactive	inactive	inactive	inactive	inactive		inactive	inactive	inactive	inactive	inactive	inactive	inactive	inactive		inactive		inactive	
CC(C#N)CCC#N (stereo unspecified)	inactive	inactive			inactive	inactive		inactive	inactive	inactive	inactive	inactive	inactive	inactive	inactive	inactive	inactive	inactive	inactive	inactive
CC(=O)C=C(C)C	inactive	inactive	inactive		inactive	inactive	inactive	inactive	inactive	inactive	inactive	inactive	inactive	inactive	inactive				inactive	inactive
Cc1cccc([N+](=O)[O-])c1	inactive	inactive	inactive	inactive	inactive	inactive	inactive		inactive	inactive	inactive	inactive	inactive	inactive	inactive		inactive	inactive	inactive	
[O-][Cl+2]([O-])O			inactive	inactive	inactive	inactive	inactive	inactive	inactive	inactive	inactive	inactive	inactive	inactive	inactive	inactive	inactive			
CC(C)(C)C(O)(CCc1ccc(Cl)cc1)Cn1cncn1 (stereo unspecified)	inactive	inactive	inactive		inactive	inactive			inactive	inactive	inactive	inactive	inactive	inactive	inactive	inactive	inactive		inactive	43.6 µM (active)
CCCCN(CCCC)SN(C)C(=O)Oc1cccc2c1OC(C)(C)C2	inactive	inactive	inactive	62.1 µM (active)	inactive	inactive			inactive	inactive	inactive	inactive	inactive	inactive	inactive			inactive	inactive	inactive
COC(=O)c1ccccc1N		inactive	inactive		inactive	inactive	inactive	inactive	inactive	inactive	inactive	inactive	inactive	inactive	inactive	inactive	inactive	inactive	inactive	inactive

Reference: PubChem BioAssay (Tox21)
